Measurements from PubChem BioAssay (EPA / NIEHS).
The source made the active and inactive calls. Rule for the calls: active = hit-call score of the fitted dose curve at least 0.9, where 1 is the maximum; inactive = score below 0.9.

read-out: Cellular tumor antigen p53 (Homo sapiens) (UniProt P04637); assay: LTEA_HepaRG_TP53: Life Technologies and Expression Analysis (LTEA) Assay for Tumor Protein P53 (TP53) using HepaRG (AID 2283537); details: mRNA level, 48 h; actives raise or lower the signal
Method: LTEA_HepaRG is a cell based, multiplexed-readout assay that uses HepaRG, a human liver cell line, with measurements taken at 48 hours after chemical dosing on a 96-well plate.LTEA_HepaRG_TP53 is one of 102 assay component(s) measured in the LTEA HepaRG cell culture assay. It is a marker of Oxidative Stress.Data from the assay component LTEA_HepaRG_TP53 was analyzed into 1 endpoint. This assay endpoint, LTEA_HepaRG_TP53, was analyzed with bidirectional fitting relative to DMSO as the negative control and baseline of activity. Using a type of inducible reporter, measures of mRNA induction for gain or loss-of-signal activity can be used to understand regulation of transcription factor activity. To generalize the intended target to other relatable targets, this assay endpoint is annotated to the dna binding intended target family, where the subfamily is tumor suppressor.
A total of 1060 chemcials from the ToxCast library were tested in eight-point concentration-response experiments. Cell culture and cytotoxicity assays were conducted at Thermo Fisher Scientific's Custom Services facility (Madison, WI). A single lot of human HepaRG cells (Thermo Fisher Scientific, Frederick, MD) was used for the cell culture experiments. 96-well format collagen type I coated plates of human HepaRG cells were prepared using established methods. Briefly, cryopreserved HepaRG cells were thawed, plated at a density of approximately 100,000 cells/well in HepaRG Thaw, Plate, and General Purpose media (HPRG770, Thermo Fisher Scientific), and incubated for 48 hours. 0.5% DMSO was selected as vehicle control to balance the requisite need of DMSO in HepaRG cultures to maintain differentiation (for example, baseline metabolism, proportions of hepatocytes vs. cholangiocytes), while enabling further hepatic receptor pathway activation (for example, PXR and CAR) in response to chemical exposure. 48 hours after plating, the culture medium was replaced with HepaRG Serum-Free Incudtion Media. Cells were exposed to each test chemical in duplicate and maintained in CO2 incubators for another 48 hours. Chemical plates were thawed to room temperature and 200x concentrations of treatment groups were prepared. 8-point conentration-reponse curves were made with the highest exposure at 100 uM, followed by half-log dilutions, all in 0.5% DMSO. Each test plate contained variouse controls, induction positive controls (1mM phenobarbital), cytotoxicity positive controls ([…] aflatoxin B1), vehicle controls (0.5% DMSO), and total lysis controls (0.5% DMSO). Cell morphology images were taken using an Essen IncuCyte FLR automated microscope, with six 96-well plates imaged in about 24 minutes. Images were captured and exported and JPEG files. Spent culture media was transfered to black-well plates for the LDH assay, and remaining media was sorted at -80 C for later use. Cells were treated with RLT buffer and frozen until shipped for gene expression analysis. Total RNA was isolated from the cell suspension in 75 uL of Buffer RLT (Qiagen, Germantown, MD 20874) by Quintiles/Expression Analysis (Durham, NC) using a custom isolation procedure. Total RNA from each plate well was transferred to a preamplification plate. Fluidigm's 96.96 Dynamic ArrayTM (Fluidigm, Amsterdam, the Netherlands) technology was used for gene expression analyses by quantitative reverse transcription polymerase chain reaction (qRT-PCR, performed by Quintiles/Expression Analysis, Durham, NC)89. Standard TaqManTM Assays (Applied Biosystems/ThermoFisher Scientific, Foster City, CA) were used to assess the expression of 93 genes selected based on their selectivity and sensitivity to important hepatic receptors known to be modulated by environmental chemicals; importance in human hepatocyte functionality; and hepatotoxicity. […]

Chain of Cellular tumor antigen p53 (Homo sapiens) (P04637 whole entry, looked up): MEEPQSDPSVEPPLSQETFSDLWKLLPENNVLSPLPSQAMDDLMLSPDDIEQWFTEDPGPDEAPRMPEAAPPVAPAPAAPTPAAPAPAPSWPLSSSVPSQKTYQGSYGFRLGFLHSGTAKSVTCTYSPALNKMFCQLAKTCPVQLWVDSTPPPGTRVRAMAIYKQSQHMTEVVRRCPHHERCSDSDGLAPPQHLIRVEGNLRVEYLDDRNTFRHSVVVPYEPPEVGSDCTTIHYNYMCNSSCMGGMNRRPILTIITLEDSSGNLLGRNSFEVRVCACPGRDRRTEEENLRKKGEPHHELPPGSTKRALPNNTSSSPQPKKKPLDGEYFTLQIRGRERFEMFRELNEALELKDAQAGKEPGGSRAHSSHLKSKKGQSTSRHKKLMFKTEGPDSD

Structure (SMILES) | outcome | AC50
CCc1ccc(O)c(C(C)(C)C)c1 | inactive | 
O=S1(=O)CCCO1 | inactive | 
OC(Cn1cncn1)(Cn1cncn1)c1ccc(F)cc1F | inactive | 
CCCCCCCCCCCCCCO | inactive | 
CCn1nc(C)c2c1C(=O)NCC(c1ccc(O)cc1)=N2 | inactive | 
CCCCCCCC/C=C\CCCCCCCC(=O)OC[C@@H](O)[C@H]1OC[C@H](O)[C@H]1O | inactive | 
CCCCCCCC1CCC(=O)O1 (centres undefined) | inactive | 
O=C(O)c1cccc(C[C@@H]2COc3ccc(OCc4nc5cc(F)ccc5s4)cc3[C@@H]2O)c1 | inactive | 
CCCCOC(=O)c1ccccc1 | inactive | 
NNC(=O)c1ccncc1 | inactive | 
CC(=O)c1ccccc1 | inactive | 
NC(=O)NN=Cc1ccc([N+](=O)[O-])o1 |  | 9.92 µM (active)
CCCCN1C(=O)[C@@H]([C@H](O)C2CCCCC2)NC(=O)C12CCN(Cc1ccc(Oc3ccc(C(=O)O)cc3)cc1)CC2 | inactive | 
CCN(CC)C(=S)SSC(=S)N(CC)CC | inactive | 
Cn1c(=O)c2[nH]cnc2n(C)c1=O | inactive | 
CCCCCCCCN(C)C | inactive | 
CCCCC(CC)C(=O)OCCOCCOCCOC(=O)C(CC)CCCC (centres undefined) | inactive | 

Structure (SMILES) | outcome | AC50
CC1(C)C(=O)N(Cl)C(=O)N1Cl | inactive | 
CCCCCCCCCC | inactive | 
CCOC(N)=O | inactive | 
OCCOCCOCCO | inactive | 
c1ccc(C(O[C@@H]2CCCN(CCc3ccc4c(c3)OCO4)C2)c2ccccc2)cc1 |  | 75.4 µM (active)
O=C1CN(N=Cc2ccc([N+](=O)[O-])o2)C(=O)N1 | inactive | 
CC(C)c1nnc2ccc(-c3ocnc3-c3cc(F)ccc3F)cn12 | inactive | 
OC(CCl)CCl | inactive | 
CCCCCCCCCCCCCCCCOS(=O)(=O)O | inactive | 
Cn1cc[nH]c1=S | inactive | 
CCc1cccc(CC)c1N | inactive | 
C=CN1CCCC1=O | inactive | 
c1ccc2ncccc2c1 | inactive | 
CCCc1ccccc1 | inactive | 
C[C@]12C=CC(=O)C=C1CC[C@H]1[C@@H]3C[C@@H](O)[C@](O)(C(=O)CO)[C@@]3(C)C[C@H](O)[C@@]12F | inactive | 
c1ccc2cc3ccccc3cc2c1 | inactive | 
O=C(O)c1ccc2c(c1)nc(C(=O)NC1CCN(C3CC3)CC1)n2Cc1cc(-c2ccc(Cl)s2)on1 | inactive | 
